This is an account of results in PubChem BioAssay (NCATS).

Results filed as inconclusive are left out. Activity calls are given as the source filed them. Calls follow the shape of the dose curve; as a rule, active = well fitted curve in the direction sought with a large enough effect; inconclusive = small, poorly fitted or top-dose-only effect, or another doubt; inactive = no such curve, though single readings can be large; an effect the other way counts as inactive or inconclusive.

Experiment [1] can be described thus: Quantitative High-Throughput drug screen in 47 multiple myeloma cell lines against the NCATS MIPE library collection: Karpas25_ECACC cell viability assay (AID 1918968; also: nearly all actives have a fitted effect of over 35% in size). In short, it runs like this:
(§1)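 Myeloma cells (500 per well) were exposed to MIPE 4.0 compounds by pin transfer and incubated 48 hours at 37C, 5% CO2. Viability was read as ATP by CellTiter-Glo luminescence, normalised to DMSO (100%) and media-only (0%) wells.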

Experiment [2] is described as follows: Quantitative High-Throughput drug screen in 47 multiple myeloma cell lines against the NCATS MIPE library collection: KMS27_JCRB cell viability assay (AID 1918970). Also: nearly all actives have a fitted effect of over 30% in size. The note with it: KMS27 myeloma cells, CellTiter-Glo ATP viability, 48 h; viability (% of DMSO): at 45.8 µM (top of the series). In short, it runs like this:
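Luminescent ATP read-out (CellTiter-Glo, 5 min at room temperature) after 48 h compound exposure of 500 KMS27_JCRB cells per well; DMSO wells define full viability and media-only wells zero.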
Background: ATP-based viability assays read luminescence as a measure of living cells.

A short description of experiment [3]: Quantitative High-Throughput drug screen in 47 multiple myeloma cell lines against the NCATS MIPE library collection: KMS12BM_JCRB cell viability assay (AID 1918971). Also: nearly all actives have a fitted effect of over 35% in size. In short, it runs like this:
(§2)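 CellTiter-Glo luminescence (ATP) after 48 h compound exposure, 37C/5% CO2; 500 cells/well; MIPE 4.0 approved/investigational drugs pinned in; DMSO = 100%, media only = 0% viability.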

Experiment [4] is described as follows: Quantitative High-Throughput drug screen in 47 multiple myeloma cell lines against the NCATS MIPE library collection: KMS12PE_JCRB cell viability assay (AID 1918972). Also: nearly all actives have a fitted effect of over 30% in size. In short, it runs like this: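 Luminescent ATP measurement with CellTiter-Glo gives viability, scaled between DMSO-only wells (100%) and media-only wells (0%). Cells, 500 per well, faced library compounds for 48 hours at 37C.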

The nature of experiment [5]: Quantitative High-Throughput drug screen in 47 multiple myeloma cell lines against the NCATS MIPE library collection: KMS26_JCRB cell viability assay (AID 1918975). Also: nearly all actives have a fitted effect of over 45% in size. In short, it runs like this: as §2
Experiment [6] is described as follows: Quantitative High-Throughput drug screen in 47 multiple myeloma cell lines against the NCATS MIPE library collection: MMM1_PLB cell viability assay (AID 1918976). Also: nearly all actives have a fitted effect of over 35% in size. In short, it runs like this: (§3)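 qHTS format: cells plated (500/well), pin-dosed with MIPE 4.0 compounds, kept 48 h at 37 °C. Readout was CellTiter-Glo luminescence, median RLU.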
A short description of experiment [7]: Quantitative High-Throughput drug screen in 47 multiple myeloma cell lines against the NCATS MIPE library collection: MOLP8_DSMZ cell viability assay (AID 1918977). Also: nearly all actives have a fitted effect of over 45% in size. In short, it runs like this: as §3
Experiment [8] can be described thus: Quantitative High-Throughput drug screen in 47 multiple myeloma cell lines against the NCATS MIPE library collection: KMS21BM_JCRB cell viability assay (AID 1918974). The settings on record: ATP luminescence, 48 h; viability: at 45.8 µM (top of the series). In short, it runs like this:
as §1

The nature of experiment [9]: Quantitative High-Throughput drug screen in 47 multiple myeloma cell lines against the NCATS MIPE library collection: KMS20_JCRB cell viability assay (AID 1918973). Also: nearly all actives have a fitted effect of over 45% in size. In short, it runs like this:
as §1

Experiment [10] can be described thus: Quantitative High-Throughput drug screen in 47 multiple myeloma cell lines against the NCATS MIPE library collection: NCIH929_DSMZ cell viability assay (AID 1918978). Also: nearly all actives have a fitted effect of over 35% in size. In short, it runs like this: as §3
Potency is read from the fitted curve at half-maximal effect.

On to `CC(C)=CCCC(C)=CCCC(C)=CCCC(C)=CCCC(C)=CCCC(C)=CCCC(C)=CCCC(C)=CCCC(C)=CCO`, for which the Potency result in [1], in [2], in experiment [3], in experiment [4], in experiment [5] and in experiment [6] was “inactive” throughout. Besides, the Potency in experiment [7] was 9.35 µM (active).

In the case of `Cc1cc(CS(=O)(=O)c2ccccc2)cc(OCc2ccc(CN3CCC[C@H]3CO)cc2)c1`, the Potency is 16.6 µM (active) in [1]; 4.18 µM (active) in [2]; 16.6 µM (active) in experiment [3]; 16.6 µM (active) in experiment [4]; 1.18 µM (active) in experiment [8]; 5.26 µM (active) in experiment [5].

As for `Cc1cccc(-c2[nH]c(C(C)(C)C)nc2-c2ccc3c(c2)OCO3)n1`, the Potency in experiment [1] is 0.526 µM (active); in experiment [2], 1.32 µM (active); in experiment [3], 18.7 µM (active); in [4], 3.72 µM (active); in [9] it was 2.35 µM (active); in experiment [5] it was 16.6 µM (active). Besides, the Potency in experiment [6] is 16.6 µM (active); in experiment [7] it was 6.62 µM (active); in experiment [10] it was 6.62 µM (active).

Regarding `CC[C@H](C=C[C@@H](C)[C@H]1CC[C@H]2[C@@H]3CC=C4C[C@@H](O)CC[C@]4(C)[C@@H]3CC[C@]12C)C(C)C`, the Potency entry in [1], in experiment [2], in experiment [3], in experiment [4], in [9] and in [10] was “inactive” throughout.

With `COc1c(C)c2c(c(O)c1CC=C(C)CCC(=O)OCCN1CCOCC1)C(=O)OC2`, the Potency is 4.18 µM (active) in experiment [1]; 2.09 µM (active) in experiment [2]; 4.18 µM (active) in experiment [3]; 3.72 µM (active) in [4]; 2.96 µM (active) in experiment [7]. Further, in [5], the Potency entry is “inactive”.

For `OC[C@H]1O[C@@H](O[C@H]2[C@@H](O)[C@@](O)(CO)O[C@@H]2CO)[C@H](O)[C@@H](O)[C@@H]1O`, the Potency result in experiment [1], in [2], in experiment [3], in experiment [4], in experiment [5] and in experiment [10] was “inactive” in each case. For the same compound, in [6], the Potency was 3.72 µM (active).

For the compound `O=C(CO)N1CCC(c2[nH]nc(-c3ccc(Cl)cc3)c2-c2ccncn2)CC1`, the Potency entry in experiment [1], in [2], in experiment [4], in experiment [5], in [7] and in [10] was “inactive” each time. Also, in experiment [3], the Potency is 0.935 µM (active).

Regarding `Nc1[nH]nc2nnc(-c3c(-c4ccccc4)nn4ccccc34)cc12`, the Potency in experiment [1] is 1.66 µM (active); in experiment [2] it was 1.87 µM (active); in experiment [4] it was 2.35 µM (active); in experiment [10] it was 3.72 µM (active). The Potency entry in experiment [3] and in [5] was “inactive” each time.

Take `CCCC1OC2C[C@@H]3[C@H]4CCC5=CC(=O)C=C[C@]5(C)[C@H]4C(O)C[C@]3(C)[C@]2(C(=O)CO)O1` (some centres undefined): the Potency in experiment [1] was 0.0132 µM (active); in [3] it was 20.9 µM (active); in experiment [10] it was 0.296 µM (active). In addition, the Potency entry in [2], in [4] and in experiment [5] was “inactive” throughout.

With `C[C@@]1(C(=O)Nc2ccc(F)nc2)CCCN1c1nc(Nc2cc(C3CC3)[nH]n2)c2cccn2n1`, the Potency in experiment [1] was 0.0332 µM (active); in experiment [2], 0.0526 µM (active); in [3], 0.935 µM (active); in [4] it was 0.166 µM (active); in [5], 0.0066 µM (active); in experiment [6], 0.0209 µM (active). Further, the Potency in experiment [10] was 0.0235 µM (active).

In the case of `NC[C@H]1O[C@H](O[C@@H]2[C@@H](O)[C@@H](O[C@H]3O[C@H](CO)[C@@H](O)[C@H](N)[C@@H]3O)[C@H](N)C[C@@H]2N)[C@H](O)[C@@H](O)[C@H]1O`, the Potency entry in experiment [1], in experiment [2], in experiment [3], in experiment [4], in experiment [7] and in [10] was “inactive” throughout.

For the compound `CC(C)(CO)[C@@H](O)C(=O)NCCC(=O)O`, the Potency entry in [1], in [2], in experiment [3], in experiment [4], in experiment [7] and in experiment [10] was “inactive” in each case.

With `Cc1cccc(Nc2nc(N[C@@H]3CCCC[C@H]3N)ncc2C(N)=O)c1`, the Potency is 10.5 µM (active) in [1]; 23.5 µM (active) in experiment [2]; 14.8 µM (active) in experiment [3]; 16.6 µM (active) in [4]; 20.9 µM (active) in [5]; 14.8 µM (active) in experiment [7]. Further, the Potency in experiment [10] was 6.62 µM (active).

In the case of `Cc1ccc(NC(=O)c2ccc(CN3CCN(C)CC3)cc2)cc1Nc1nc(-c2cccnc2)cs1`, the Potency in [1] was 5.9 µM (active); in [2], 20.9 µM (active); in [3], 23.5 µM (active); in experiment [4], 18.7 µM (active); in experiment [6], 18.7 µM (active); in experiment [10], 23.5 µM (active).

Take `CC(=O)OCC(=O)[C@@]1(O)CC[C@H]2[C@@H]3CCC4=CC(=O)C=C[C@]4(C)[C@@H]3[C@@H](O)C[C@@]21C`: the Potency in experiment [1] is 0.526 µM (active); in experiment [3], 0.187 µM (active); in experiment [6], 2.64 µM (active); in experiment [7], 2.35 µM (active); in experiment [10], 0.187 µM (active). The Potency entry in experiment [2] and in experiment [4] was “inactive” in each case.

With `CN[C@H]1[C@@H](O[C@@H]2[C@H](O[C@@H]3[C@@H](O)[C@@H](O)[C@@H](N=C(N)N)[C@@H](O)[C@@H]3N=C(N)N)O[C@H](C)[C@@]2(O)C=O)O[C@@H](CO)[C@@H](O)[C@H]1O`, the Potency entry in experiment [1], in experiment [2], in experiment [3], in [4], in experiment [5] and in [10] was “inactive” in each case.

Take `C[C@H](c1ccc(F)cc1CCCC(=O)O)N(c1cc(F)ccc1F)S(=O)(=O)c1ccc(Cl)cc1`: the Potency in experiment [1] is 20.9 µM (active); in [3] it was 1.48 µM (active); in [5] it was 0.743 µM (active); in [10], 6.62 µM (active). The Potency result in experiment [2] and in [4] was “inactive” in each case.

Take `CCn1c(-c2nonc2N)nc2cncc(CNC3CCNCC3)c21`: the Potency was 8.33 µM (active) in experiment [1]; 2.09 µM (active) in [2]; 1.05 µM (active) in experiment [4]; 8.33 µM (active) in experiment [6]; 14.8 µM (active) in experiment [7]. Moreover, the Potency entry in [3] is “inactive”.

Regarding `NC(=O)c1noc([C@H](CCCC2CCCCC2)CC(=O)NO)n1`, the Potency in [1] is 14.8 µM (active); in experiment [2], 7.43 µM (active); in experiment [3], 7.43 µM (active); in experiment [4], 5.26 µM (active); in experiment [5], 11.8 µM (active); in experiment [6] it was 16.6 µM (active). In addition, the Potency in [10] is 14.8 µM (active).
